According to PubChem BioAssay (NCI):
Where “and” joins values, the source holds several entries; their conditions need not be identical. Equal values may be shown once. This is part of a sample that, as a whole, favours compounds with a hit. Of some 83,000 tested, about 20% had one in any assay.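 Each cell line was grown in a 96-well plate and treated with one concentration of compound for 48 hours. Values below 10 were considered active.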 Calls of active or inactive are those of the source.

Experiments:
Experiment in all cases: NCI-60 one-dose screen, 48 h (100 = growth as untreated, 0 = no growth, -100 = all killed)
[1] = test system: DU-145 prostate
[2] = test system: K-562 leukemia
[3] = test system: MALME-3M melanoma
[4] = test system: MDA-MB-231 breast
[5] = test system: RXF 393 renal
[6] = test system: SF-268 CNS
[7] = test system: SF-295 CNS
[8] = test system: SF-539 CNS
[9] = test system: UACC-257 melanoma
[10] = test system: M14 melanoma

Measured: growth

COc1ccc(Cl)cc1C(=O)NCCc1ccc(S(=O)(=O)NC(=O)NC2CCCCC2)cc1
inactive: [1]; 10 µM 124% and 120% | [1]; 100 µM 79.8% | [2]; 10 µM 102% | [2]; 100 µM 66.6% | [3]; 10 µM 126% and 96.5% | [3]; 100 µM 71.9% | [4]; 10 µM 96.7% and 105% | [4]; 100 µM 61.9% | [5]; 10 µM 110% and 104% | [5]; 100 µM 51.6% | [6]; 10 µM 113% and 105% | [6]; 100 µM 74.3% | [7]; 10 µM 90.2% and 105% | [7]; 100 µM 74% | [8]; 10 µM 113% and 102% | [8]; 100 µM 68.8% | [9]; 10 µM 106% | [9]; 100 µM 85.9% | [10]; 10 µM 113% and 104% | [10]; 100 µM 67.9%

CC(C)Oc1ccc2cc(-c3nn(CC4CCNCC4)c4ncnc(N)c34)ccc2c1
60.5% (inactive) and -42.9% (active): [4]; 10 µM unless noted
73.1% (inactive) and -83.1% (active): [8]; 10 µM unless noted
active: [9]; 10 µM unless noted -81.8% | [10]; 10 µM unless noted 5.7% and -84.7%
inactive: [1]; 10 µM unless noted 107% and 40.4%
73.7% (inactive) and -77.1% (active): [3]; 10 µM unless noted
43.1% (inactive) and -68.4% (active): [2]; 10 µM unless noted
97.8% (inactive) and -54.6% (active): [7]; 10 µM unless noted
88.4% (inactive) and 1.08% (active): [6]; 10 µM unless noted
39.3% (inactive) and -73.3% (active): [5]; 10 µM unless noted

NC(=S)NS(=O)(=O)c1ccc(N)cc1
inactive: [1]; 10 µM unless noted 125% | [2]; 10 µM unless noted 103% | [3]; 10 µM unless noted 96.6% | [4]; 10 µM unless noted 117% | [5]; 10 µM unless noted 101% | [6]; 10 µM unless noted 107% | [7]; 10 µM unless noted 94.7% | [8]; 10 µM unless noted 98.7% | [9]; 10 µM unless noted 101% | [10]; 10 µM unless noted 106%

COc1cc(C(=O)c2ccc3c(c2)OCO3)cc(OC)c1OC
28.3% (inactive) and 4.22% (active): [5]; 10 µM unless noted
18.4% (inactive) and -1.47% (active): [8]; 10 µM unless noted
inactive: [1]; 10 µM unless noted 10.4% and 27.7% | [2]; 10 µM unless noted 10.7% | [3]; 10 µM unless noted 14.5% and 34.1% | [4]; 10 µM unless noted 53.2% and 47.4% | [6]; 10 µM unless noted 37.3% and 40.6% | [9]; 10 µM unless noted 18.6% and 49.4% | [10]; 10 µM unless noted 21% and 19.9%
active: [7]; 10 µM unless noted 9.91% and 9.21%

O=C(O)c1sccc1O
active: [2]; 100 µM 5.69% | [10]; 100 µM 7.02%
inactive: [1]; 10 µM 83.1% | [1]; 100 µM 40.3% | [2]; 10 µM 60.5% | [3]; 10 µM 103% | [3]; 100 µM 78.8% | [4]; 10 µM 40.8% | [4]; 100 µM 27.7% | [5]; 10 µM 84.6% | [5]; 100 µM 52.1% | [6]; 10 µM 71.6% | [6]; 100 µM 26% | [7]; 10 µM 76.6% | [7]; 100 µM 31.2% | [8]; 10 µM 85.4% | [8]; 100 µM 23.5% | [9]; 10 µM 85.3% | [9]; 100 µM 51.5% | [10]; 10 µM 85.5%
